Compounds with a hit are over-represented: about 3% of the library has one in this group of screens.
15-hLO inh – blocks human 15-lipoxygenase activity; Potency, µM (doses to about 57.1 µM), hits mostly inhibitors; 74,000 compounds, 1.4% hits; purified 15hLO-1, xylenol orange hydroperoxide absorbance; P16050; further: nearly all actives have a fitted effect of over 55% in size
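Quantitative HTS in 25 mM Hepes pH 7.5 containing 0.01% Triton X-100: human 15hLO-1 at 40 nM, arachidonic acid at 50 uM, 6 min turnover. Product quantified via ferrous oxidation/xylenol orange, 573:405 nm absorbance ratio.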
ALOX15B inhib – 15-hLO-2 (ALOX15B) enzyme inhibition | purified 15hLO-2, xylenol orange hydroperoxide absorbance | 110,000 compounds, 0.56% hits | O15296 | Potency, µM (series often up to 57.1 µM), usual class: inhibitors | AID 881; further: nearly all actives have a fitted effect of over 60% in size
Target sequence (O15296 whole entry, looked up): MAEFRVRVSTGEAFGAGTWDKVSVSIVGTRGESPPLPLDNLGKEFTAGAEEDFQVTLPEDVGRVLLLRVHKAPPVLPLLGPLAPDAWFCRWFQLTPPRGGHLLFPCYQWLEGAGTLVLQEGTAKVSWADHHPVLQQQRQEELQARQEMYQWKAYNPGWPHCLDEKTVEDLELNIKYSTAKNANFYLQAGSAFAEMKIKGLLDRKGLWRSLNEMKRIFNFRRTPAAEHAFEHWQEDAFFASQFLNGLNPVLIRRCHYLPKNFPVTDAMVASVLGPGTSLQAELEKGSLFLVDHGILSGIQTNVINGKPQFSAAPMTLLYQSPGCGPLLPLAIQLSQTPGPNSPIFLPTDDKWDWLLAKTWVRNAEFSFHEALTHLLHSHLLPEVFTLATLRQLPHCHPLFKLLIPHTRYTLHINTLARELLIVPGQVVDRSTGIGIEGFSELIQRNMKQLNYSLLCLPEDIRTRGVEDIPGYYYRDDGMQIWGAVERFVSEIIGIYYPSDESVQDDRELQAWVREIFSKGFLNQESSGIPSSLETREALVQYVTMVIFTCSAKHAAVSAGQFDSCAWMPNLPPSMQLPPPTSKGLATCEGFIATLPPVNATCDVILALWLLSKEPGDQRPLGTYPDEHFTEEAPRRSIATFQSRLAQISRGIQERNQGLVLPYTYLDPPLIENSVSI
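Purified human 15hLO-2 (50 nM) preincubated 15 min with compound, then 45 uM arachidonic acid for 90 min at RT in 25 mM Hepes pH 7.5, 0.01% Triton X-100. Hydroperoxide detected by Fe-xylenol orange; 573/405 nm absorbance ratio.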
HEK293 cAMP cs – raises cAMP in parental HEK293 cells, TSHR agonist counter-screen; parental HEK293 CNG cAMP sensor, membrane potential fluorescence; Potency, µM (series often up to 57.1 µM), hits mostly activators; 73,000 compounds, 2.5% hits; AID 938; further: nearly all actives have a fitted effect of over 55% in size
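Counterscreen for endogenous-receptor signalling: CNG-channel HEK 293 cells report cAMP rise by membrane depolarization. After 60 min dye equilibration with 100 uM RO 20-1724, compounds incubated 30 min before bottom-read fluorescence at 590 nm.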
Caspase-1 inhib – blocks human caspase-1 allosterically or competitively | P29466 | Caspase-1 enzyme, Ac-WEHD-AFC fluorogenic rate | Potency, µM (highest dose often 57.5 µM), hits mostly inhibitors | 75,000 compounds, 0.03% hits | AID 900
TSHR ag – agonists of human thyroid stimulating hormone receptor; HEK293-CNG-TSHR cells (CNG channel as cAMP sensor), membrane potential dye, cAMP; Potency, µM (series often up to 57.1 µM), usual class: activators; 73,000 compounds, 0.48% hits; AID 926; active means well fitted activation curve with a large enough effect in the main read-out, with a control signal flat, not every such curve was filed as active; inconclusive means small, poorly fitted or top-dose-only effect, or a change in a side signal; inactive means no such curve, though single readings can be large or run the other way; reference of the percent scale not stated here;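 further: the control signal comes from parental cells without the receptor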
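HEK 293 cells stably expressing TSHR and a modified CNG channel, with CNG-only parental cells as counterscreen, were preloaded 60 min at room temperature with membrane potential dye containing 100 uM RO 20-1724. Compound exposure was 30 min, and depolarization was read as fluorescence at 590 nm.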
Caspase-7 inhib – blocks human caspase-7 allosterically or competitively | 75,000 compounds, 0.02% hits | recombinant caspase-7, Ac-DEVD-AFC fluorescence rate | Potency, µM (top dose mostly 57.5 µM), actives largely listed as inhibitors; active means well fitted inhibition curve with a large enough effect in the main read-out, with a control signal flat, not every such curve was filed as active; inconclusive means small, poorly fitted or top-dose-only effect, or a change in a side signal
Each line names hits and unclear results; the compound was inactive in the other large screens. Unless noted, the call rests on the fitted dose curve; in most records, active means well fitted curve in the direction sought with a large enough effect; inconclusive means small, poorly fitted or top-dose-only effect, or another doubt; inactive means no such curve, though single readings can be large; an effect the other way counts as inactive or inconclusive.

O=C(c1ccncc1)N1CCC2(CCCN(Cc3nccs3)C2)CC1	15-hLO inh 0.2µM
Cc1ccccc1Nc1nnc(SCC(=O)NC(=O)NCc2ccco2)s1	15-hLO inh 16µM
CC(=O)N1CCC2(CCCN(Cc3nccs3)C2)CC1	HEK293 cAMP cs inconclusive, TSHR ag inconclusive
c1ccc(/C(=N/Nc2nc3ccccc3s2)c2ccccn2)cc1	none
O=C(c1ccccc1)n1nc(-c2ccccc2)nc1NCc1ccco1	TSHR ag 25µM
CO[C@H]1COC(=O)[C@H](C)NC(=O)[C@@H](C)COC(=O)C/C=C\[C@@H]1C	none (no result: ALOX15B inhib)
Cn1c(=O)c2c(nc(N/N=C\c3ccccc3C(=O)O)n2C)n(C)c1=O	none
COc1ccc(C2=Nn3c(nnc3-c3ccccc3)SC2)cc1OC	none (no result: 15-hLO inh, HEK293 cAMP cs, Caspase-1 inhib, TSHR ag, Caspase-7 inhib)
Oc1ccc2c(c1)oc1cc(O)ccc12	15-hLO inh 13µM
O=C1N=C(c2ccccc2)S/C1=C\c1cccs1	ALOX15B inhib 10µM (no result: 15-hLO inh, HEK293 cAMP cs, Caspase-1 inhib, TSHR ag, Caspase-7 inhib)
CC1=C(C(=O)OCC2CCCO2)C(c2ccncc2)C2=C(CC(C)(C)CC2=O)N1 (stereo not drawn)	HEK293 cAMP cs 4µM, TSHR ag inconclusive, Caspase-7 inhib inconclusive (no result: Caspase-1 inhib)
CC(=O)[C@H](CC(C)C)NC(=O)[C@@H](CC(C)C)NC(=O)[C@H](CC(C)C)NC(=O)OCc1ccccc1	HEK293 cAMP cs 25µM, TSHR ag inconclusive
Cc1nn(Cc2ccccc2)c(Cl)c1C(=O)OCc1nnc(-c2ccccc2)o1	HEK293 cAMP cs inconclusive, TSHR ag inconclusive
CCCC(OC(=O)CN1C(=O)COc2ccccc21)C(=O)NC1CCCC1 (stereo not drawn)	HEK293 cAMP cs 0.79µM, TSHR ag inconclusive (no result: ALOX15B inhib)
Cc1cccc(NC(=O)CN(c2ccc(C(C)C)cc2)S(=O)(=O)c2c(C)nn(C)c2C)n1	none (no result: 15-hLO inh, HEK293 cAMP cs, Caspase-1 inhib, TSHR ag, Caspase-7 inhib)
Cc1ccccc1Cn1c(C(=O)OC(C)C)cc2c1ccn2C	none (no result: 15-hLO inh, HEK293 cAMP cs, Caspase-1 inhib, TSHR ag, Caspase-7 inhib)
CN1C[C@H](c2ccccc2)C(O)([C@]2(c3ccccc3)CN(C)C[C@@H](c3ccccc3)C2=O)[C@H](c2ccccc2)C1 (stereo partly drawn)	none
CC1CCCCN1Cc1nc2c(c(=O)n(C)c(=O)n2C)n1Cc1c(F)cccc1Cl (stereo not drawn)	15-hLO inh 25µM, Caspase-7 inhib inconclusive (no result: ALOX15B inhib, Caspase-1 inhib)
O=c1c2ccccc2nc2n1C(CSc1ccc(Br)cc1)CN2 (stereo not drawn)	none (no result: 15-hLO inh, HEK293 cAMP cs, Caspase-1 inhib, TSHR ag, Caspase-7 inhib)
O=C(NC1CCN(C(=O)N2c3ccccc3Sc3ccccc32)CC1)c1ccccc1F	ALOX15B inhib 16µM (no result: 15-hLO inh, HEK293 cAMP cs, Caspase-1 inhib, TSHR ag, Caspase-7 inhib)
Cc1ccc(C(=O)N2CCN(c3ccc(NC(=S)NC(=O)Cc4ccccc4)cc3)CC2)cc1	ALOX15B inhib 13µM (no result: 15-hLO inh, HEK293 cAMP cs, Caspase-1 inhib, TSHR ag, Caspase-7 inhib)
CCNc1ncc2nc(-c3cccs3)c(=O)n(Cc3cccc(OC)c3)c2n1	HEK293 cAMP cs inconclusive, TSHR ag inconclusive, Caspase-7 inhib inconclusive (no result: Caspase-1 inhib)
COC(=O)CSc1nnc2n1C(C)(C)Cc1ccccc1-2	none
CCOC(=O)C(CC)Sc1nnc2n1C(C)(C)Cc1ccccc1-2 (stereo not drawn)	HEK293 cAMP cs 20µM, TSHR ag inconclusive
O=C(c1cc(C(F)(F)F)cc(C(F)(F)F)c1)N1CCC2(CCCN(c3ccncc3)C2)CC1	HEK293 cAMP cs 7.9µM, TSHR ag inconclusive
Cc1ccc(C(=O)c2c(C)oc3c2C(=O)C(=O)c2ccccc2-3)cc1	ALOX15B inhib 25µM (no result: 15-hLO inh, HEK293 cAMP cs, Caspase-1 inhib, TSHR ag, Caspase-7 inhib)
C=CC1=C(C(=O)O)N2C(=O)[C@@H](NC(=O)C(N=O)c3csc(N)n3)[C@H]2SC1 (stereo partly drawn)	none (no result: 15-hLO inh, HEK293 cAMP cs, Caspase-1 inhib, TSHR ag, Caspase-7 inhib)
CCC(=O)NCCC(c1ccco1)c1ccccc1OC (stereo not drawn)	none (no result: ALOX15B inhib)
Cn1c(=O)c2c(nc(CN3CCN(Cc4ccccc4)CC3)n2Cc2ccccc2)n(C)c1=O	15-hLO inh 20µM
CN(C)c1ncc2ncc(=O)n(Cc3cccs3)c2n1	HEK293 cAMP cs inconclusive, TSHR ag inconclusive, Caspase-7 inhib inconclusive (no result: Caspase-1 inhib)
O=c1c(-c2cccc(F)c2)nc2cncnc2n1-c1ccccc1	HEK293 cAMP cs inconclusive, TSHR ag inconclusive
CC(C)OCCCNC(=O)c1c(N)n(/N=C/c2ccccn2)c2nc3ccccc3nc12	HEK293 cAMP cs 10µM, TSHR ag inconclusive
CC(C)N(CCNC(=O)c1ccc(Cc2nc3ccccc3[nH]2)cc1)C(C)C	none (no result: ALOX15B inhib)

Source: PubChem BioAssay
